Inconclusive results are not listed. The source made the active and inactive calls. Unless noted, calls come from the whole dose curve.
Assays:
[1] = Nuclear factor erythroid 2-related factor 2/antioxidant responsive element (Nrf2/ARE) small molecule agonists: qHTS cell viability counter screen in human keratinocytes (AID 1919968; active = well fitted curve in the direction sought with a large enough effect in the repeat runs; an effect the other way counts as inactive or inconclusive; note: nearly all actives have a fitted effect of over 55% in size)
Summary of the method: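 Cells of the KeratinoSens line were plated at 1,500 per well and left for 5 h before compound transfer from DMSO stocks. After a 23 h incubation (37 C, 5% CO2), CellTiter-Fluor was added. Signal was taken as fluorescence intensity 1 h later.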

[2] = Nuclear factor erythroid 2-related factor 2/antioxidant responsive element (Nrf2/ARE) small molecule agonists: luciferase reporter gene qHTS assay in human keratinocytes (AID 1919969); note: nearly all actives have a fitted effect of over 35% in size
[3] = molecular target: Gonadotropin-releasing hormone receptor (Homo sapiens) (UniProt P30968); assay: Human gonadotropin-releasing hormone receptor (GnRHR) small molecule agonists, calcium flux assay in GnRHR-HEK293 cells (AID 1920063); note: nearly all actives have a fitted effect of over 35% in size
Gonadotropin-releasing hormone receptor (Homo sapiens), sequence (P30968 whole entry, looked up): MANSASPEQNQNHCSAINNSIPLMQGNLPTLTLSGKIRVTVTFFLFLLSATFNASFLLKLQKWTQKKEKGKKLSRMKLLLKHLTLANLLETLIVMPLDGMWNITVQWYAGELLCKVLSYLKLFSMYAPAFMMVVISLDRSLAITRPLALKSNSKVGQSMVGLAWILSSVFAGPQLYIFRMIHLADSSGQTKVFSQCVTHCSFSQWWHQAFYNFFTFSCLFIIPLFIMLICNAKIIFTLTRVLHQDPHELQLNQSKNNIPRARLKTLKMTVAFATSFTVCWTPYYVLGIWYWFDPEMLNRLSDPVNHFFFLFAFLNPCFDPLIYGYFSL
Summary of the method: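 Compounds dissolved in DMSO are pin-transferred onto dye-loaded GnRHR-HEK293 cells, which were seeded 18 h before at 37 C/5% CO2. Calcium signal is read as fluorescence intensity at 1 s intervals for 3 min.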

[4] = molecular target: KiSS-1 receptor (Homo sapiens) (UniProt Q969F8); assay: Human kisspeptin (KISS1R) small molecule agonists, calcium flux assay in KISS1R-HEK293 cells (AID 1920064; active = well fitted curve in the direction sought with a large enough effect in the repeat runs; an effect the other way counts as inactive or inconclusive)
KiSS-1 receptor (Homo sapiens), sequence (Q969F8 whole entry, looked up): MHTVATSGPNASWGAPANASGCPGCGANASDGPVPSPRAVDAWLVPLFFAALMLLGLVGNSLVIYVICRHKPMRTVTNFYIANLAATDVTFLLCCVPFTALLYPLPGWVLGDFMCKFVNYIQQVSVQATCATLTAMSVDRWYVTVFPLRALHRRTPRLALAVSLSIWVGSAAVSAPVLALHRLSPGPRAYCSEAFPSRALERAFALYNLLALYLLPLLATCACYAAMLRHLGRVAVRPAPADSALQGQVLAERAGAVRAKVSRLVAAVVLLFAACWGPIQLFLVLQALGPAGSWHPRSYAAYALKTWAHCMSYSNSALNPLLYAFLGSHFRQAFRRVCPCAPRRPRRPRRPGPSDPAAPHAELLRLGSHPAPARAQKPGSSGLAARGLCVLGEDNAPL
Summary of the method: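 Cell line: HEK293, stable human KISS1R. Dye loading 1 h at 37 C after 18 h culture. Read: kinetic fluorescence, 480/540 nm, 3 min at 1 s intervals.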

[5] = G protein-coupled receptor (GPCR) small molecule agonists, calcium flux assay: HEK293 wild type cell line counter screen (AID 1920065)
Summary of the method: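 Tox21 10K compounds, 15 concentrations each in triplicate, pin-transferred in DMSO onto dye-loaded cells; kinetic read at 480/540 nm for 3 min, 1 s intervals.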

[6] = p53 small molecule agonists, cell-based qHTS assay with human liver microsomes (AID 1963577);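 note: p53 response element beta-lactamase reporter cells with liver microsomes plus NADPH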
Summary of the method: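 16 h, 37 C exposure of p53RE-bla cells to compounds with human liver microsomes and NADPH (0.5 mg/mL final each); detection via LiveBLAzer mixture, 2 h dark at room temperature.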

[7] = p53 small molecule agonists, cell-based qHTS assay with rat liver microsomes (AID 1963578)
Summary of the method: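 With rat liver microsomes and NADPH present (0.5 mg/mL final each), p53RE-bla cells are treated with compound for 16 h at 37 C. LiveBLAzer detection mixture is then applied for 2 h at room temperature in the dark.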

[8] = p53 small molecule agonists, cell-based qHTS assay with human liver microsomes: qHTS cell viability counter screen (AID 1963579); note: nearly all actives have a fitted effect of over 45% in size
Summary of the method: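 In this multiplexed counter screen, the reporter plates were subsequently treated with CellTiter-Glo so that cell viability, reflected by luminescence, could be recorded for p53RE-bla cells dosed 16 h with compounds under microsomal activation (HLM and NADPH).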

[9] = p53 small molecule agonists, cell-based qHTS assay with rat liver microsomes: qHTS cell viability counter screen (AID 1963580); note: nearly all actives have a fitted effect of over 45% in size
Summary of the method: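 Cytotoxicity counter screen: intracellular ATP read by CellTiter-Glo luminescence in the p53 reporter wells. HCT-116 p53RE-bla cells were treated for 16 h at 37 C alongside rat liver microsomes and NADPH, each 0.5 mg/mL final.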

[10] = p53 small molecule agonists, cell-based qHTS assay: qHTS cell viability counter screen (AID 1963581); note: nearly all actives have a fitted effect of over 45% in size
Summary of the method: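 ATP content measured by luminescence in HCT-116 p53RE-bla cells treated 16 h at 37 C, same wells as the reporter screen.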

[11] = p53 small molecule agonists, cell-based qHTS assay (AID 1963582; active = well fitted activation curve with a large enough effect in the signal ratio in the repeat runs, not every such curve was filed as active; the % refers to the signal ratio)
Summary of the method: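 16 h compound exposure (37 C) of p53 response element–bla cells, preceded by 5 h recovery at 37 C/5% CO2; read-out via LiveBLAzer B/G FRET substrate, 2 h RT, fluorescence intensity.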

[12] = molecular target: 5-hydroxytryptamine receptor 2A (Homo sapiens) (UniProt P28223); assay: 5-hydroxytryptamine receptor 2A (HTR2A) small molecule antagonists, cell-based qHTS assay (AID 1963586); note: nearly all actives have a fitted effect of over 45% in size
5-hydroxytryptamine receptor 2A (Homo sapiens), sequence (P28223 whole entry, looked up): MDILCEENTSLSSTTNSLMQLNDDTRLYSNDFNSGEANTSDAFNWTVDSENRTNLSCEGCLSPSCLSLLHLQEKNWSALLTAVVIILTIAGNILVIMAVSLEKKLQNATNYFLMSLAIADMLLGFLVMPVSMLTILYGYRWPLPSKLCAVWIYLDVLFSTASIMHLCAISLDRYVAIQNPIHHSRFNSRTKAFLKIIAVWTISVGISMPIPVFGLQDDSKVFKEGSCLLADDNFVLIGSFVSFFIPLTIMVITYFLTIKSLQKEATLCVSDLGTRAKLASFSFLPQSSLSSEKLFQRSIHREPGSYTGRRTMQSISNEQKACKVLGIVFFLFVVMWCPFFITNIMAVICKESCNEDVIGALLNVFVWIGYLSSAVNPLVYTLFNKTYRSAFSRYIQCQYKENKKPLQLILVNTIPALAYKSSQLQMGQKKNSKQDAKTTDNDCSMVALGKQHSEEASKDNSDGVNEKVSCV
Summary of the method: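 CHO cells stably expressing human HTR2A were plated for 18 h at 37 C, then loaded with calcium dye for 1 h. Compounds were preincubated 5 min at room temperature before DOI (4 nM solution) was added. Kinetic fluorescence was read for 3 min.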

[13] = molecular target: 5-hydroxytryptamine receptor 2A (Homo sapiens) (UniProt P28223); assay: 5-hydroxytryptamine receptor 2A (HTR2A) small molecule agonists, cell-based qHTS assay (AID 1963587); note: nearly all actives have a fitted effect of over 30% in size
Summary of the method: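 Kinetic calcium-flux fluorescence (2 min, 1 sec intervals) after compound addition in agonist mode. HTR2A-CHO cells were cultured 18 h, then dye-loaded 1 h at 37 C.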

[14] = molecular target: Muscarinic acetylcholine receptor M1 (Homo sapiens) (UniProt P11229); assay: Cholinergic receptor muscarinic 1 (CHRM1) small molecule antagonists, cell-based qHTS assay (AID 1963588); note: nearly all actives have a fitted effect of over 40% in size
Muscarinic acetylcholine receptor M1 (Homo sapiens), sequence (P11229 whole entry, looked up): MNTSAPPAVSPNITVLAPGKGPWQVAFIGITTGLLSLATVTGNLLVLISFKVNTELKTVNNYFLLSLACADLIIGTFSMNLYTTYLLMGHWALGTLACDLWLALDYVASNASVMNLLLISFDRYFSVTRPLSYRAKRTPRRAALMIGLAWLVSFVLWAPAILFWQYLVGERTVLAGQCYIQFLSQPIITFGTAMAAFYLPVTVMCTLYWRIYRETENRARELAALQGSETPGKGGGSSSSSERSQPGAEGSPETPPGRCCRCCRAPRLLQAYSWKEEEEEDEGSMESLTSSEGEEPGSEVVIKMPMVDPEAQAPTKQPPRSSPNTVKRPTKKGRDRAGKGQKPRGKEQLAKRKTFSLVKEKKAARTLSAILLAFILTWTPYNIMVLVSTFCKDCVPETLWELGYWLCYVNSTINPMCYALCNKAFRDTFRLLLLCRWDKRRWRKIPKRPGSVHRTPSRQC
Summary of the method: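 Compounds were tested at 15 concentrations in three independent runs. Dye-loaded CHRM1-CHO cells were exposed 5 min at room temperature before stimulation by acetylcholine added at 50nM. Intracellular calcium was read kinetically on FDSS for 3 min.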

[15] = molecular target: Muscarinic acetylcholine receptor M1 (Homo sapiens) (UniProt P11229); assay: Cholinergic receptor muscarinic 1 (CHRM1) small molecule agonists, cell-based qHTS assay (AID 1963589); note: nearly all actives have a fitted effect of over 35% in size
Summary of the method: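 Homogeneous fluorescence calcium flux, agonist mode. Human M1-expressing CHO cells; compound dosed at 15 concentrations, three independent runs; signal sampled every 1 sec.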

[16] = cAMP Responsive Elements (CRE) small molecule agonists, cell-based qHTS assay (AID 1963590)
Summary of the method: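 HEK 293T cells stably bearing CRE-bla were plated at 2,000 cells per well and rested 18 h. Compounds, positive controls or DMSO were added for 3 h at 37 C. LiveBLAzer B/G substrate was then loaded for 2 h at room temperature.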

[17] = cAMP Responsive Elements (CRE) small molecule antagonists, cell-based qHTS assay (AID 1963591; active = well fitted inhibition curve with a large enough effect in the signal ratio in the repeat runs, not every such curve was filed as active; the % refers to the signal ratio)
Summary of the method: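 First, CRE-bla HEK293T cells settled 18 h at 37 C. Next, compound and 0.25 uM final NKH477 were applied for 3 h. Last, LiveBLAzer B/G substrate was loaded for 2 h at room temperature.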

[18] = molecular target: Beta-2 adrenergic receptor (Homo sapiens) (UniProt P07550); assay: Adrenergic beta2 receptor (ADRB2) small molecule antagonists, cell-based qHTS assay (AID 1963592); note: series mostly up to about 92 µM; nearly all actives have a fitted effect of over 50% in size
Beta-2 adrenergic receptor (Homo sapiens), sequence (P07550 whole entry, looked up): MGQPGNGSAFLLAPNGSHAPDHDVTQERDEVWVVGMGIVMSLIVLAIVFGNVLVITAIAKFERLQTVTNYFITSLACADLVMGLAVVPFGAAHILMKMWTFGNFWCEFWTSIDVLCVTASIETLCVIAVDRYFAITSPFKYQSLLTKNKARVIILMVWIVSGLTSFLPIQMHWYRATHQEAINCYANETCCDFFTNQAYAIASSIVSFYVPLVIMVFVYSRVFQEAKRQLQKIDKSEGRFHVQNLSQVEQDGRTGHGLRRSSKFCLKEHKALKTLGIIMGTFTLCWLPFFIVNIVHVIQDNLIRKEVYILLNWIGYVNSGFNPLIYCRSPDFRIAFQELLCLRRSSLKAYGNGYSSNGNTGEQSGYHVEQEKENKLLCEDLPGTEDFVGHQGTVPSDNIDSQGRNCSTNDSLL
Summary of the method: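 Assay format: CHO-ADRB2 cells, 18-20hr seeding at 37C/5% CO2, then compound plus 1nM isoproterenol agonist mix for 0.5hr RT. Homogeneous time-resolved fluorescence cAMP detection after 1hr, expressed as 665/615 nm ratio.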

[19] = molecular target: Beta-2 adrenergic receptor (Homo sapiens) (UniProt P07550); assay: Adrenergic beta2 receptor (ADRB2) small molecule agonists, cell-based qHTS assay (AID 1963593);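 note: CHO cells stably overexpressing human ADRB2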
Summary of the method: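 CHO cells stably over-expressing ADRB2 were plated overnight at 37C, then dosed with compounds plus a stimulation mix containing 100uM IBMX and 25uM Ro-20-1724 for 0.5hr at room temperature. cAMP was measured by HTRF competition, 1hr.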

[20] = molecular target: D(2) dopamine receptor (Homo sapiens) (UniProt P14416); assay: Dopamine D2 receptor (DRD2) small molecule agonists, cell-based qHTS assay (AID 1963594); note: nearly all actives have a fitted effect of over 35% in size
D(2) dopamine receptor (Homo sapiens), sequence (P14416 whole entry, looked up): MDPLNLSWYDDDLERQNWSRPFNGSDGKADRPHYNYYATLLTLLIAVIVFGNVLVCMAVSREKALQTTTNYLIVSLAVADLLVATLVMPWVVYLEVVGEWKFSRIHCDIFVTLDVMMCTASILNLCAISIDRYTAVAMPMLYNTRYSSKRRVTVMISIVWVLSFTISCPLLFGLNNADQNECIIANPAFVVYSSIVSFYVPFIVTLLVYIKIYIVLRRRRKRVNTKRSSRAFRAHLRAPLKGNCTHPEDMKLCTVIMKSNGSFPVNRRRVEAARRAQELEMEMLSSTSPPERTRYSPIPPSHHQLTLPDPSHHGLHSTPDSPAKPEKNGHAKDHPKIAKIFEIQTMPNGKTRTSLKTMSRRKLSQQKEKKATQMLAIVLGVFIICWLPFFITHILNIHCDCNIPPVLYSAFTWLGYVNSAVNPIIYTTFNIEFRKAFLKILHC
Summary of the method: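 cAMP accumulation in DRD2-HEK293 cells measured by HTRF after 1 h detection; compounds added 10 min before NKH477 (200nM […]) forskolin-analogue stimulation, 30 min at room temperature, with Ro20-1724 present at 0.1 mM final.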

Measured: Potency

CC(C)CCCCOC(=O)c1ccccc1C(=O)OCCCCC(C)C
inactive: [1] | [2] | [3] | [4] | [5] | [6] | [7] | [8] | [9] | [10] | [11] | [12] | [13] | [14] | [15] | [16] | [17] | [18] | [19] | [20]

CC(C)CC(O)CC(C)C
inactive: [1] | [2] | [3] | [4] | [5] | [6] | [7] | [8] | [9] | [10] | [11] | [12] | [13] | [14] | [15] | [16] | [17] | [18] | [19] | [20]

N=C(N)c1ccc2cc(OC(=O)c3ccc(N=C(N)N)cc3)ccc2c1
inactive: [1] | [2] | [3] | [4] | [5] | [6] | [7] | [8] | [9] | [10] | [11] | [12] | [13] | [14] | [15] | [16] | [17] | [18] | [19] | [20]

Cn1c(=O)c2[nH]c(Br)nc2n(C)c1=O
inactive: [1] | [2] | [3] | [4] | [5] | [6] | [7] | [8] | [9] | [10] | [11] | [12] | [13] | [14] | [15] | [16] | [17] | [18] | [19]

CCOCCOCC
inactive: [1] | [2] | [3] | [4] | [5] | [6] | [7] | [8] | [9] | [10] | [11] | [12] | [13] | [14] | [15] | [16] | [17] | [18] | [19] | [20]

C=CC(=O)NC(C)C
inactive: [1] | [2] | [3] | [4] | [5] | [6] | [7] | [8] | [9] | [10] | [11] | [12] | [13] | [14] | [15] | [16] | [17] | [18] | [19] | [20]

O=C(O)CNc1ccccc1
inactive: [1] | [2] | [3] | [4] | [5] | [6] | [7] | [8] | [9] | [10] | [11] | [12] | [13] | [14] | [15] | [16] | [17] | [18] | [19] | [20]

Reference: PubChem BioAssay (Tox21)
